Screening data (PubChem)
HTT aggregate: qHTS Multiplex Assay to Identify Dual Action Probes in a Cell Model of Huntington: Aggregate Formation (GFP). 1.1% of 220,000 active. Potency, µM (top dose mostly 46.1 µM), most hits filed as inhibitors. AID 1688, 2009. PC12 HttQ103-GFP aggregates, Acumen cytometry, 40 h; also: nearly all actives have a fitted effect of over 60% in size
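PC12/HTTQ103-GFP, ecdysone-inducible; teb 100 nM; cpd qHTS titration; GFP aggregates read on laser cytometer, Ex 488/Em 500-530 nm.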
NPSR antag: qHTS Assay for Antagonists of the Neuropeptide S Receptor: cAMP Signal Transduction. Q6W5P4. CHO-NPSR cells, cAMP TR-FRET, antagonist mode. Potency, µM (titrated, usually from 38.3 µM), most hits filed as inhibitors. 1% of 220,000 active; also: nearly all actives have a fitted effect of over 50% in size
HTT cytoprotect: qHTS Multiplex Assay to Identify Dual Action Probes in a Cell Model of Huntington: Cytoprotection (ATP) | Potency, µM (doses to about 56.4 µM), most hits filed as activators | PC12 HTT-Q103 induced, cytoprotection, ATP luminescence, 40 h | 0.14% of 230,000 active; also: nearly all actives have a fitted effect of over 45% in size
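ATP quantification (ATPlite) reports survival of PC12 cells in which tebufenozide, 100 nM final, switches on Htt exon 1 with 103 glutamines linked to GFP; compounds are titrated.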
MBNL1 CUG block: qHTS Assay for Inhibitors of MBNL1-poly(CUG) RNA binding; Muscleblind-like protein 1 (Homo sapiens), Q9NR56; TR-FRET MBNL1-His/biotin-(CUG)12 binding, 665/545 ratio; Potency, µM (highest dose often 57.5 µM), actives largely listed as inhibitors; 0.036% of 280,000 active; AID 2675, 2010; active = well fitted inhibition curve with a large enough effect in the signal ratio, with a control signal flat, not every such curve was filed as active; inconclusive = small, poorly fitted or top-dose-only effect, or effect the other way, or a change in a side signal; inactive = no such curve, though single readings can be large or run the other way; the % refers to the signal ratio
Target sequence (Q9NR56 whole entry, looked up): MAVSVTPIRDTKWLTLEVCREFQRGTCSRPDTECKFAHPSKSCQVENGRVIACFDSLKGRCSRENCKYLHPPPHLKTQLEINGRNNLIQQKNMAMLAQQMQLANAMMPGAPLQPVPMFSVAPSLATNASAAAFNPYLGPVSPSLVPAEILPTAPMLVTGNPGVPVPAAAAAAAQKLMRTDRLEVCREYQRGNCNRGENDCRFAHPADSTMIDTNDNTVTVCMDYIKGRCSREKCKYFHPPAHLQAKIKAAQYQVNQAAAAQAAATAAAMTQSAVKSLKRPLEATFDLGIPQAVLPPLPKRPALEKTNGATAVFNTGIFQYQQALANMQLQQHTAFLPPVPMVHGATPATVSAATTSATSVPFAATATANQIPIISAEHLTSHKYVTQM
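His-tagged MBNL1 binding to biotinylated (CUG)12 RNA was measured by TR-FRET using terbium anti-His antibody (0.055 ng/ul final) and streptavidin-XL665 (5 nM final). Compounds were titrated 92 nM to 58 uM; 60 min at room temperature.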
Lamin A splicing: qHTS Assay for Modulators of Lamin A Splicing; HeLa LMNA splicing GFP/RFP minigene ratio, 48 h; Potency, µM (titrated, usually from 46.1 µM), actives largely listed as inhibitors; 0.01% of 200,000 active; active = well fitted inhibition curve with a large enough effect in the signal ratio, with a control signal flat, not every such curve was filed as active; inconclusive = small, poorly fitted or top-dose-only effect, or effect the other way, or a change in a side signal; the % refers to the signal ratio
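Read-out is the ratio of GFP to DsRed2 object intensity, acquired by 488 nm laser-scanning cytometry on HeLa lamin A-EGFP minigene reporter cells. Compound incubation 48 hrs at 37 °C in Opti-MEM with 2% FBS; DMSO 0.5% final.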
CBFb RUNX1 block: qHTS Assay for Compounds Blocking the Interaction Between CBF-beta and RUNX1 for the Treatment of Acute Myeloid Leukemia; Potency, µM (series often up to 59.8 µM), most hits filed as inhibitors; AID 1477, 2009; 230,000 tested, under 10 active; Runt-related transcription factor 1 (Homo sapiens) + Core-binding factor subunit beta …; AlphaScreen CBFb-His/RUNX1-biotin binding, biochemical
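Bead-based AlphaScreen assay; binding partners His-tagged CBF-beta and biotinylated RUNX1 at 30 nM each. Compound exposure 15 min after a 20-min protein preincubation; bead step 90 min; all steps at room temperature.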
Large screens that a line does not name were inactive. In the library only some 1.1% were active in any assay of this set; here they are far more common. Unless noted, calls follow the shape of the dose curve; as a rule, active = well fitted curve in the direction sought with a large enough effect; inconclusive = small, poorly fitted or top-dose-only effect, or another doubt; inactive = no such curve, though single readings can be large; an effect the other way counts as inactive or inconclusive.

CCCCn1c(NC(=O)c2ccc(Br)o2)c(S(=O)(=O)c2ccccc2)c2nc3ccccc3nc21	HTT aggregate inconclusive, NPSR antag 10µM
COc1ccccc1N1CCN(CCn2c(=O)c3c(c4ccccc4n3C)n(C)c2=O)CC1	none (no result: HTT aggregate, NPSR antag, MBNL1 CUG block, Lamin A splicing)
CCN1/C(=C/c2cc[n+](C)cc2)C=Cc2cc(C)ccc21	HTT aggregate 8.9µM, MBNL1 CUG block inconclusive, Lamin A splicing inconclusive
O=c1c2c(nc3c(-c4cccc(Br)c4)c[nH]n13)CCCC2	HTT aggregate 3.55µM
CCOC(=O)Cc1c(C)nc2c(-c3cccc(Br)c3)c[nH]n2c1=O	HTT aggregate 11.2µM, Lamin A splicing inconclusive
Cc1ccccc1NC(=S)N(CCc1c(C)[nH]c2ccc(F)cc12)Cc1cccnc1	none
CN(C)CCCCN1CCc2c(n(C)c3ccccc23)C1=O	none (no result: HTT aggregate, NPSR antag, MBNL1 CUG block, Lamin A splicing, CBFb RUNX1 block)
CCN(CC)c1ccc(-n2c(C)c(C(C)=O)c(C(C)=O)c2C)cc1	HTT aggregate 22.4µM, Lamin A splicing inconclusive
O=C(Nc1ccc(O)cc1)c1cc2ccccc2c(=O)s1	MBNL1 CUG block inconclusive, Lamin A splicing inconclusive
CC(C)n1c(SCC(=O)Nc2nc3c(s2)CCCC3)nc2c1c(=O)n(C)c(=O)n2C	HTT aggregate 13µM, Lamin A splicing inconclusive
CCOC(=O)c1c(CSc2ccsc2)n(C)c2cc(Br)c(O)c(CN(C)C)c12	NPSR antag 13µM (no result: Lamin A splicing)
CCOCCCNc1ncnc2c1[nH]c1ccccc12	HTT aggregate 10µM, Lamin A splicing inconclusive
CCOC(=O)c1c(NC(=O)CSc2nc3c(c(=O)n(C)c(=O)n3C)n2C(C)C)sc(C)c1C	none
CCOc1cccc(CN2CCN(c3cccc(C(F)(F)F)c3)CC2)c1O	NPSR antag 10µM, Lamin A splicing inconclusive
Cc1ccc2c(CSc3nc4nc(C)cc(C)n4n3)cc(=O)oc2c1	NPSR antag 10µM, Lamin A splicing inconclusive
CCOC(=O)c1ccccc1O	none (no result: NPSR antag, MBNL1 CUG block, Lamin A splicing, CBFb RUNX1 block)
CCOC(=O)c1c(C)n(-c2ccc(C)cc2)c2c(CC(C)=O)c(Br)c(OC)c(O)c12	NPSR antag 10µM
CCOC(=O)[C@H](Cc1ccc(O)cc1)NC(=O)c1ccccc1	none (no result: HTT aggregate, NPSR antag, HTT cytoprotect, MBNL1 CUG block, Lamin A splicing)
CCC(=C(c1ccc(OC)cc1)c1ccc(OC)cc1)c1cn(CC(O)CN2CCN(C)CC2)c2ccccc12 (configuration not stated)	HTT aggregate 15.8µM, NPSR antag inconclusive, Lamin A splicing inconclusive
COc1ccc(OC)c(CNc2nc3ccccc3n2CCN2CCCCC2)c1	NPSR antag inconclusive
FC(F)(F)c1cc(-c2ccco2)nc(-n2cnc3ccccc32)n1	none
CCn1c(NCc2cc(OC)ccc2OC)nc2ccccc21	none
O=C(c1cc2sccc2n1Cc1ccccc1)N1CCc2ccccc21	NPSR antag 10µM
C(#Cc1ccccc1)C[N+]1(CC#Cc2ccccc2)CCCCC1	none
COc1ccc(-c2cc3ccccc3n2CC(O)CN2CCCCC2)cc1 (configuration not stated)	none (no result: Lamin A splicing)
O=C(c1ccco1)N1CCN(c2ncnc3sc4c(c23)CCC4)CC1	none
C=CCNC(=O)N1CCc2nc(CCCC)c3c(c2C1)CO[C@@H](C)C3	none (no result: HTT aggregate, NPSR antag, MBNL1 CUG block)
CCOC(=O)C1CSC(Cc2ccc(OCc3ccc([N+](=O)[O-])cc3)cc2)N1 (configuration not stated)	none (no result: HTT aggregate, NPSR antag, MBNL1 CUG block, Lamin A splicing)
CC(=O)OC(C)(C)N=Nc1ccc(Br)cc1	none (no result: HTT aggregate, NPSR antag, MBNL1 CUG block, Lamin A splicing, CBFb RUNX1 block)
